Substrate conversion data for one compound are collected here from PubChem BioAssay AID2293 (National Center for Advancing Translational Sciences (NCATS), 2010).

Active and inactive are the calls of the source. No rule for the calls is given here.

For the first experiment, the target named is Lysosomal alpha-glucosidase (Homo sapiens) (UniProt P10253). Briefly: Direct Measure of the Activation of Acid alpha-Glucosidase Catalytic Rate. Conditions: purified enzyme, 4MU-alpha-Glc conversion, LC-MS; at 37.5 µM; stronger effect = higher value. The source says: NIH Chemical Genomics Center [NCGC] NIH Molecular Libraries Probe Production centers Network [MLPCN] MLPCN Grant: 1R03MH084841-01 Assay Submitter (PI): Wei Zheng NCGC Assay Overview: Alpha-glucosidase is responsible for hydrolysis of terminal, non-reducing 1,4-linked alpha-D-glucose residues with release of alpha-D-glucose. It is a lysosomal hydrolase that is required for the degradation of a small percentage (1-3%) of cellular glycogen in human. Deficiency of this enzyme results in glycogen-storage disease type II (GSDII), also referred to as Pompe disease, an autosomal recessive disorder. Structurally normal glycogen is accumulated in lysosomes and cytoplasm in affected patients, primarily in muscle tissues. Excessive glycogen storage within lysosomes may interrupt normal functioning of other organelles and leads to cellular injury. In turn, this leads to enlargement and dysfunction of the entire organ involved (eg, cardiomyopathy and muscle weakness). It has reported that the improper folding and trafficking of alpha-glucosidase resulting from the genetic mutations may account for a significant number of Pompe patients. […]
The catalysis rate of the 4MU-alpha-Gluc substrate by acid alpha-glucosidase was measured using LC-MS. […] (5) Add 50 ul stop solution (1M NaOH and 1M Glycine mixture, pH 10) (6) Run LC-MS and integrate peaks to quantitate amount of product
Take `CCCN1CNc2c(c(=O)[nH]c(=S)n2CCc2ccc(OC)c(OC)c2)C1`: the substrate conversion was 28% (active).

Staying with this experiment, now noted: purified enzyme, 4MU-alpha-Glc conversion, LC-MS; conversion; at 5 µM; stronger effect = higher value.
`CCCN1CNc2c(c(=O)[nH]c(=S)n2CCc2ccc(OC)c(OC)c2)C1` gave a substrate conversion of 20%.
